Values without a mark were called inactive. Where a call stands in place of a potency, no number is given. For part of these data: Potency and affinity values are given separately. Active and inactive are the calls of the source. Unless noted, the rule behind the calls is not given here.
How the values were obtained:
[1] = antimalarial activity against Dd2 strain (AID 2302;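 active = growth inhibition above 50% at the single 2 µM test dose, taken to imply half-maximal potency below 2 µM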); settings: P. falciparum Dd2 in RBCs, LDH growth readout, 72 h; at 2 µM; hits give high values
[2] = HepG2 cytotoxicity, primary screen, cytotoxicity control for P. falciparum antimalarial project, cell-based, ATP luminescence (AID 2303;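 active = inhibition above 50%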); settings: HepG2 viability, 24-48 h, at 10 µM, hits give high values
[3] = target: L-lactate dehydrogenase (Plasmodium falciparum (isolate CDC / Honduras)) (UniProt Q27743); assay: PfLDH activity inhibition – cell lysate, 3D7 strain, counter-screen for P. falciparum growth inhibition project (AID 2304); settings: P. falciparum 3D7 crude extract, LDH APAD/NBT absorbance; at 2 µM; hits give high values
[4] = inhibition of 3D7 malaria parasite growth – strain 3D7 (AID 2306); settings: P. falciparum 3D7 erythrocytic growth, LDH absorbance, 72 h; at 2 µM; hits give high values
[5] = target: Calcium-dependent protein kinase 1 (Plasmodium falciparum (isolate 3D7)) (UniProt P62344); assay: PfCDPK1 kinase inhibitors, biochemical, TCAMS library (AID 1159585; cut-off not given, nearly all actives have IC50 up to about 0.98 µM;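 note: inhibitors leave more ATP so luminescence rises with inhibition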); settings: recombinant PfCDPK1, Kinase-Glo ATP depletion luminescence
[6] = target: Plasmodium falciparum protein kinase 6 (PK6, PF3D7_1337100) (UniProt Q8IDW1); assay: PfPK6 kinase inhibitors, biochemical, TCAMS library (AID 1159586); settings: recombinant PfPK6, Kinase-Glo ATP depletion luminescence
[7] = target: Protein kinase 7 (PK7), Plasmodium falciparum 3D7 (PF3D7_0213400) (UniProt Q7YTF7); assay: inhibition of Plasmodium PK7 catalytic activity – biochemical, TCAMS antimalarial set, Kinase-Glo luminescence (AID 1159587); settings: recombinant PfPK7, Kinase-Glo ATP depletion luminescence
[8] = target: Calcium-dependent protein kinase 4 (Plasmodium falciparum (isolate 3D7)) (UniProt Q8IBS5); assay: PfCDPK4 kinase inhibitors, biochemical, TCAMS library (AID 1159588; cut-off not given, nearly all actives have IC50 up to about 0.91 µM); settings: recombinant PfCDPK4, Kinase-Glo ATP depletion luminescence
Sequence of Calcium-dependent protein kinase 4 (Plasmodium falciparum (isolate 3D7)) (Q8IBS5 whole entry, looked up): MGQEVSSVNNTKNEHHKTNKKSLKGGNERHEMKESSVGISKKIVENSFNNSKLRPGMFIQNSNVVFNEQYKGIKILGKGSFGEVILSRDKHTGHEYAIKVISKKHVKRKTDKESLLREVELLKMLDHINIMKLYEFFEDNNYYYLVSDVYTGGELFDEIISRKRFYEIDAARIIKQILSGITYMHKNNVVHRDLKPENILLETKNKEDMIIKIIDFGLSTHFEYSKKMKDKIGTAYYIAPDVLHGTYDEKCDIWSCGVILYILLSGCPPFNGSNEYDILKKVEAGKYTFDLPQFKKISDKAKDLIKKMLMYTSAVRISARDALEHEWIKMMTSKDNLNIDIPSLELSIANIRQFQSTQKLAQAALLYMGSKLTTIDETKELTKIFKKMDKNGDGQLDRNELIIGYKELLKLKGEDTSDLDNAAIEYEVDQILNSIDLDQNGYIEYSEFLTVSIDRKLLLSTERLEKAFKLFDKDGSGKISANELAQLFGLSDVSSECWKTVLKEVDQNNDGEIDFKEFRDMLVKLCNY

Sequence of Protein kinase 7 (PK7), Plasmodium falciparum 3D7 (PF3D7_0213400) (Q7YTF7 1-343): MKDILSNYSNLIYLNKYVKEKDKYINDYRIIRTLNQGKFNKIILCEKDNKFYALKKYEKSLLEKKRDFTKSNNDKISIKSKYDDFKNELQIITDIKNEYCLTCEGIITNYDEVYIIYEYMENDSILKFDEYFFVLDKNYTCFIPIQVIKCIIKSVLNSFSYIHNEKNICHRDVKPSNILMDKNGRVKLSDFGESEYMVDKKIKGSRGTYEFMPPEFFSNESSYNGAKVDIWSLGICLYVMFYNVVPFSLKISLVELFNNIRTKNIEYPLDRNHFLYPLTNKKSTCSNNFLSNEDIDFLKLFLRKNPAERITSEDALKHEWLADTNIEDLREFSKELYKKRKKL
Sequence of Calcium-dependent protein kinase 1 (Plasmodium falciparum (isolate 3D7)) (P62344 whole entry, looked up): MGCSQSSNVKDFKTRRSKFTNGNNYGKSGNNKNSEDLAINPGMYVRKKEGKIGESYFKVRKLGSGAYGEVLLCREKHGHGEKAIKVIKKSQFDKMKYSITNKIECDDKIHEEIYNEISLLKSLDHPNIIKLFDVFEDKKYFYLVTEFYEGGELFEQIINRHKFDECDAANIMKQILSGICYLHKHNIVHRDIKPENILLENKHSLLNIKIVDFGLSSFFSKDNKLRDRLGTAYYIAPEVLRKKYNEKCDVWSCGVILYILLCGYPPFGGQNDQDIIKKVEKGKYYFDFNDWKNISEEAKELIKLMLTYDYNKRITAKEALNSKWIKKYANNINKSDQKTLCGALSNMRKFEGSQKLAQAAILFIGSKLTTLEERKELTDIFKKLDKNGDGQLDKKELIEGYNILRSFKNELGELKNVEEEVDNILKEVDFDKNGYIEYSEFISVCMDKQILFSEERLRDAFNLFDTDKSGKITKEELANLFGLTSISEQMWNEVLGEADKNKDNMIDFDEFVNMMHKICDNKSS
Sequence of Plasmodium falciparum protein kinase 6 (PK6, PF3D7_1337100) (Q8IDW1 1-305): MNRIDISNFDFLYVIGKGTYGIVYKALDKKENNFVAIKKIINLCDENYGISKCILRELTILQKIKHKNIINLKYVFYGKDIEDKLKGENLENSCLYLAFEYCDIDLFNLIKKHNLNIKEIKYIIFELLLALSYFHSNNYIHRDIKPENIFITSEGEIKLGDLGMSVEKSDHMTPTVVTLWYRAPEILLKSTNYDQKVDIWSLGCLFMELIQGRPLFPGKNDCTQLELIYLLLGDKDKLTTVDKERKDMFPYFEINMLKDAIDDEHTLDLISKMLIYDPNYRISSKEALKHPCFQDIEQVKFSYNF
Sequence of L-lactate dehydrogenase (Plasmodium falciparum (isolate CDC / Honduras)) (Q27743 whole entry, looked up): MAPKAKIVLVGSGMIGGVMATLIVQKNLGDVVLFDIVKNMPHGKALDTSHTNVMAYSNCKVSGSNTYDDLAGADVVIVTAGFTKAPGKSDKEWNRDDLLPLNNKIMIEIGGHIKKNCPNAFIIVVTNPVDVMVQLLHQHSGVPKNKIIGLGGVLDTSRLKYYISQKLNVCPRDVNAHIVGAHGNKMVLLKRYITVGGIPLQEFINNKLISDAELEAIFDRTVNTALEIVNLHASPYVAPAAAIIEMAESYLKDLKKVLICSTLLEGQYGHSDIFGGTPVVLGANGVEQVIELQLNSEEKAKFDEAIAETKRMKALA

SMILES	growth inhibition [1]	inhibition [2]	inhibition [3] [%]	growth inhibition [4]	outcome [5]	outcome [6]	outcome [7]	outcome [8]
COc1cccc(C2CCN(CCN3CCC(NC(=O)c4ccc(-c5ccc(C(F)(F)F)cc5)cc4)CC3)CC2)c1	99% (active)	46%	-7	99% (active)	inactive	inactive	inactive	inactive
CCOc1ccc(-c2nc(NC(=O)COc3ccc(OC)cc3)sc2C)cc1	87% (active)	0%	-9	99% (active)	inactive	inactive	inactive	inactive
O=S(=O)(c1ccc(Oc2ccccc2)cc1)N(CCC(O)(C(F)(F)F)C(F)(F)F)Cc1cccc(O)c1	99% (active)	-13%	5	102% (active)	inactive	inactive	inactive	inactive
CC1(C)N=C(N)N=C(N)N1OCCc1ccc(N)cc1	95% (active)	65% (active)	-6	93% (active)	inactive	inactive	inactive	inactive
COc1cc(OC)c(OC)cc1CN1CCC2(CC1)CN(Cc1ccc(Cl)c(Cl)c1)C(=O)O2	94% (active)	8%	3	90% (active)	inactive	inactive	inactive	inactive
CC(=O)c1ccc(S(=O)(=O)N2CCC(C(=O)Nc3ccccc3N3CCCC3)CC2)cc1	99% (active)	-3%	-8	95% (active)	inactive	inactive	inactive	inactive
CCc1sc(N2CCC(C)CC2)nc1C(=O)Nc1ccc(F)cc1C(F)(F)F	65% (active)	1%	2	94% (active)	inactive	inactive	inactive	inactive
Cn1nc(-c2ccc(S(=O)(=O)N3CCC(CCN4CCC(c5c[nH]c6ccccc56)CC4)CC3)s2)cc1C(F)(F)F	22%	40%	4	94% (active)	inactive	inactive	inactive	inactive
COc1ccc2nccc([C@@H](O)CN3CCC(NCc4cc5c(cc4F)SCC(=O)N5)CC3)c2n1	27%	14%	3	96% (active)	inactive	inactive	inactive	inactive
Cc1cnc(NC(=O)c2cn(-c3ccccc3)nc2-c2cccs2)s1	1%	-5%	-1	91% (active)	inactive	inactive	inactive	inactive
CC(Cc1ccc(NC(=O)c2ccc(NCCc3ccccc3)cc2)cc1)NCCc1cccc(Cl)c1 (stereo unspecified)	1%	25%	4	92% (active)	inactive	inactive	inactive	inactive
CCCCCCCc1c2c(C)c(C(=O)OCC)nc-2cc2n1CC(C)=C2C	10%	11%	1	89% (active)	inactive	inactive	inactive	inactive
O=c1cc(NCCCNCc2scc3c(Cl)cc(C(F)(F)F)nc23)[nH]c2ccccc12	21%	9%	-1	99% (active)	inactive	inactive	inactive	inactive
Cc1cc([N+](=O)[O-])ccc1N1CCN(CCCCNC(=O)c2ccc(NC(=O)c3ccc(Cl)cc3)cc2)CC1	-1%	33%	2	92% (active)	inactive	inactive	inactive	inactive
Nc1ncc(-c2ccsc2)c2ccc(-c3ccc4cn[nH]c4c3)cc12	41%	18%	6	95% (active)	inactive	inactive	inactive	inactive
COc1ccc2nccc(N3CCC(CCNCc4ccc5c(n4)NC(=O)CO5)CC3)c2c1	50% (active)	22%	-1	101% (active)	inactive	inactive	inactive	inactive
Cn1nccc1C(=O)NCCNCc1ccc(-c2ccc(-c3nc4ccc(C(F)(F)F)cc4[nH]3)s2)cc1	99% (active)	48%	-5	101% (active)	inactive	inactive	inactive	inactive
CCC(CCON1C(N)=NC(N)=NC1(C)C)c1ccc(Cl)cc1 (stereo unspecified)	95% (active)	66% (active)	1	94% (active)	inactive	inactive	inactive	inactive
CSc1nccc(-c2ccc3ccnc(N)c3c2)n1	98% (active)	30%	0	101% (active)	inactive	inactive	inactive	inactive
CC[C@H]1CN2CCc3c([nH]c4ccccc34)[C@@H]2C[C@@H]1CC1c2cc(OC)c(OC)cc2CCN1C (stereo partly specified)	45%	31%	5	85% (active)	inactive	inactive	inactive	inactive
COc1cc(C(=O)Nc2cccc(-c3nc4ccccc4[nH]3)c2)cc(OC)c1OC	41%	25%	-3	99% (active)	inactive	inactive	inactive	inactive

SMILES	growth inhibition [1]	inhibition [2]	inhibition [3] [%]	growth inhibition [4]	outcome [5]	outcome [6]	outcome [7]	outcome [8]
O=C(Cc1ccc(Cl)cc1)NC1CCN(c2ccnc3cc(Cl)ccc23)C1 (stereo unspecified)	99% (active)	13%	-3	82% (active)	inactive	inactive	inactive	inactive
CC(=O)c1c(CC(=O)O)c2ccccc2n1O	-1%	16%	-3	98% (active)	inactive	inactive	inactive	inactive
CCCCCCSc1nnc(COc2cccc3ccccc23)n1-c1ccc(OC)cc1	100% (active)	19%	3	99% (active)	inactive	inactive	inactive	inactive
CCc1ccc(O)c(-c2cc(C(=O)Nc3ccc(OC)c(Cl)c3)[nH]n2)c1	97% (active)	15%	-1	93% (active)	inactive	inactive	inactive	inactive
O=C(Nc1cccc(-c2ccc(CN3CCC(O)CC3)cc2)c1)c1cccc(Cl)c1	2%	11%	-11	96% (active)	inactive	inactive	inactive	inactive
CCn1ccc2c(N3CCCC3=O)cc(C(=O)N[C@@H](Cc3ccccc3)[C@H](O)CNC3CCCCC3)cc21	98% (active)	12%	2	99% (active)	inactive	inactive	inactive	inactive
CCN1CCN(CCCNc2c3ccccc3nc3ccccc23)CC1	3%	44%	-1	100% (active)	inactive	inactive	inactive	inactive
C=CCOc1ccccc1CNCC(O)c1cc(Br)cs1 (stereo unspecified)	72% (active)	25%	-4	93% (active)	inactive	inactive	inactive	inactive
COc1ccc2nccc([C@@H](O)CN3CCC(NCc4cc5ccccc5[nH]4)CC3)c2c1	41%	75% (active)	4	92% (active)	inactive	inactive	inactive	inactive
CN(C)CCCNc1c2ccccc2nc2ccccc12	4%	31%	-3	91% (active)	inactive	inactive	inactive	inactive
O=C(c1ccc([N+](=O)[O-])o1)N1CCC(Cc2ccc(C(F)(F)F)cc2)CC1	99% (active)	38%	-2	101% (active)	inactive	inactive	inactive	inactive
Cc1cccc2[nH]c(-c3ccc(-c4cccc(CNCc5ccccc5)c4)cc3)nc12	52% (active)	3%	-1	102% (active)	inactive	inactive	inactive	inactive
CC[C@H](C)CNC(=O)c1cncc(-c2cccc(CNCCCc3ccccc3)c2)c1	0%	9%	1	95% (active)	inactive	inactive	inactive	inactive
CC1Cc2ccccc2N1S(=O)(=O)c1cc(OCC(F)(F)F)ccc1OCC(F)(F)F (stereo unspecified)	95% (active)	10%	0	96% (active)	inactive	inactive	inactive	inactive
CC(C)(C)[C@@H](Nc1ccc(C#N)c2ccccc12)C(=O)NC1(Cc2ccc(O)cc2)CCCC1	74% (active)	14%	0	90% (active)	inactive	inactive	inactive	inactive
CCn1c(Cc2ccccc2)nnc1Sc1ccc([N+](=O)[O-])c(C#N)c1	72% (active)	8%	-5	93% (active)	inactive	inactive	inactive	inactive
Clc1ccc(NC(=NCCCCCCCN=C(Nc2ccc(Cl)cc2)Nc2ccc(Cl)cc2)Nc2ccc(Cl)cc2)cc1	99% (active)	100% (active)	0	101% (active)	inactive	inactive	inactive	inactive
CCC(=O)Nc1ccc(C(O)CN2CCC3(C=Cc4ccccc4O3)CC2)cc1 (stereo unspecified)	47%	48%	-1	93% (active)	inactive	inactive	inactive	inactive
Cc1nc(-c2cccc(Nc3nccc(NCC(O)c4ccc(C(F)(F)F)cc4)n3)c2)cs1 (stereo unspecified)	99% (active)	33%	4	100% (active)	inactive	inactive	inactive	inactive
CCCCCC(C)c1cc(O)c2c(c1)OC(C)(C)C=C2C1=CCN(Cc2ccccc2)CC1 (stereo unspecified)	96% (active)	13%	-5	96% (active)	inactive	inactive	inactive	inactive
COc1cccc2c(NN=Cc3ccc(Cl)cc3)ccnc12	39%	26%	5	99% (active)	inactive	inactive	inactive	inactive
